This is a sample that favours compounds with a hit; in the whole collection about 2.4% have one here.
M1 PAM: human CHRM1 positive allosteric modulation. P11229. CHO-K1 hM1, Fluo-8 calcium fluorescence, ACh EC20; 0% = ACh EC20, 100% = maximal ACh. activation, % at 3 µM. actives 0.088% (n = 360,000). AID 588819; in the data active = activation above about 19%, passing the limit was not always enough
Target sequence (P11229 whole entry, looked up): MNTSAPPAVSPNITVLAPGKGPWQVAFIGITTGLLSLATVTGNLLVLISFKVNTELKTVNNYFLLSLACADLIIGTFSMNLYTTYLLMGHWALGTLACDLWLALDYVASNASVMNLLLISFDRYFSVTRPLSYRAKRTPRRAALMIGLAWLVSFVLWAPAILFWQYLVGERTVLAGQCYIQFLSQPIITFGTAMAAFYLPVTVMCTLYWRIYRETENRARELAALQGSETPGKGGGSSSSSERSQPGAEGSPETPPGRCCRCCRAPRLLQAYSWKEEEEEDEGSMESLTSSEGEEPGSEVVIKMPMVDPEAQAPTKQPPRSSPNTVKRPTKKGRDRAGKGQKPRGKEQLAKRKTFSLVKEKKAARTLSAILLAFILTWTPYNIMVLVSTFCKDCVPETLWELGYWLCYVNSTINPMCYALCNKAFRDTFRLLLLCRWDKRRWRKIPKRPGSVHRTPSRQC
M1 PAM parental: counter-screen for M1 PAMs: effect in parental CHO-K1 cells; ATP EC20, Fluo-8 calcium fluorescence; 0% at ATP EC20, 100% at ATP max; activation, % at 3 µM; actives 0.02% (n = 360,000);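 active = activation above the run cutoff, the mean activation of all test compounds plus 3 SD, cut at about 40% in these data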;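 note: peak over basal fluorescence ratio in a 140 s read after ATP addition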
CHO-K1 Ca ag: counter-screen for M1 agonists: effect in parental CHO-K1 cells | AID 602248 | activation, % at 3 µM | Fluo-8 calcium fluorescence; scaled to maximal ATP response, vehicle zero | actives 0.48% (n = 360,000); in the data active = activation above about 15%;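 note: untransfected CHO-K1 host cells lacking M1 receptor as counterscreen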
CHO-K1 Ca antag: counter-screen for M1 antagonists: effect in parental CHO-K1 cells; ATP-induced calcium, Fluo-8 fluorescence; actives 0.6% (n = 360,000); inhibition, % at 3 µM;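 active = inhibition above a per-plate cutoff, the plate's mean sample inhibition plus 3 SD, cut at about 24% in these data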;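 note: 0% = DMSO plus EC80 ATP and 100% = DMSO alone without ATP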
CHRM1 antagonist: blocks human M1 muscarinic receptor; P11229; actives 1.3% (n = 360,000); CHO-K1 hM1, Fluo-8 calcium fluorescence, ACh EC80 antagonist; inhibition, % at 3 µM;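 active = percent inhibition above its own plate's cutoff, namely the mean of that plate's compound wells plus 3 SD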;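 note: peak over basal fluorescence ratio during 140 s after agonist addition; 0% = ACh EC80 plus DMSO and 100% = DMSO alone without agonist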
M1 ag: human M1 muscarinic receptor agonism; P11229; actives 0.33% (n = 360,000); activation, % at 3 µM; CHO-K1 hM1, Fluo-8 calcium fluorescence, agonist mode; 0% DMSO, 100% acetylcholine EC100; AID 588814;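 active = activation above the run's mean compound activation plus 3 SD, cut at about 16% in these data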;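 note: peak over basal fluorescence ratio within a 140 s kinetic read after compound addition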
* hit, by the source's call.

SMILES	M1 PAM	M1 PAM parental	CHO-K1 Ca ag	CHO-K1 Ca antag	CHRM1 antagonist	M1 ag
C=CCNC(=S)Nc1ccc(Cl)cc1F	1	8	16*	8	7	-4
Cc1ccc(-c2c(C(=O)N/N=C/c3ccoc3)nnn2-c2nonc2N)cc1	12	-22	0	-6	-9	4
COC1CCN(C(=O)c2ccc(OC3CCN(CCc4ccccc4)CC3)cc2)CC1	8	10	0	-4	-6	-13
CC(C)C1Oc2ccccc2N(CC(=O)NC2CCCCC2)C1=O (stereo not drawn)	-3	2	-1	-8	4	-12
O=[N+]([O-])c1ccc(NN=C2CC3CCC2C3)c([N+](=O)[O-])c1 (stereo not drawn)	-23	2	8	13	39*	-6
CCS(=O)(=O)N1Cc2ccccc2CC1C(=O)N(C)CC(=O)Nc1ccc(F)c(F)c1F (stereo not drawn)	8	-27	0	4	-6	1
CSc1ncccc1C(=O)NC1CC(C)(C)Cc2c1cnn2-c1ccccc1C (stereo not drawn)	7	18	2	-11	-7	-4
Cc1cccc(NC(=O)COC(=O)CN2CCCCCC2=O)c1C	14	-19	0	0	-11	4
COc1ccccc1-c1cc(NC=O)c2ncc(-c3cccc(C(F)(F)F)c3)n2c1	31*	-7	0	-7	-24	5
O=C(Nc1ccccc1C(F)(F)F)C(O)(c1ccccc1)C1CCCCC1 (stereo not drawn)	-12	-9	0	-9	7	-9
Cc1cc(C)c(C#N)c(SCc2ccccc2[N+](=O)[O-])n1	1	-2	0	0	1	-8
O=C(Nc1ccc(Cl)cc1)Nc1csc([N+](=O)[O-])c1	-3	2	16*	16	29	8
Oc1[nH]c2ccccc2c1/C=N/N1CCCCC1	-12	28	1	-11	22	32*
O=C(CNS(=O)(=O)c1cccc2nsnc12)NCCc1ccccc1	9	9	1	-3	-9	-2
O=C(Nc1nnc(SCc2ccc(F)cc2)s1)C1CC(=O)N(c2ccc3c(c2)OCCO3)C1 (stereo not drawn)	-3	31	2	-11	6	-8
CN(C)C(=O)CSc1nc2ccc(C(=O)c3ccccc3)cc2[nH]1	5	6	1	-11	-11	-4
Cc1ccc(C(C)NC(=O)/C(C#N)=C\c2c(C)[nH]c3ccccc23)cc1 (stereo not drawn)	0	12	7	-10	12	21*
CCOC(=O)N1CCN(C(=O)c2c[nH]c3ccc(S(=O)(=O)N(C)c4ccccc4C)cc3c2=O)CC1	7	6	1	58*	-7	-2
Cc1cc(Cl)ccc1OCC(O)CNCCc1ccc(S(N)(=O)=O)cc1 (stereo not drawn)	-16	-3	1	2	43*	0
C[C@@H]1CN([C@H](C)CO)S(=O)(=O)c2ccc(C#Cc3ccccc3F)cc2O[C@H]1CN(C)C(=O)c1ccc2c(c1)OCO2	-11	10	6	4	27*	5
CC1(Cc2ccc(Cl)s2)C(=O)Nc2c(Cl)ccc(Cl)c21 (stereo not drawn)	-20	-17	0	2	32*	-6
CC(C)CNC(=O)CSc1nnc(-c2ccc(Cl)cc2)n1N	8	18	0	-12	-6	-3
Cc1ccccc1OCC(=O)OCC(=O)NCc1ccccc1Cl	6	-1	-1	-3	-7	-2
CC(C)Nc1nnc(SCC(=O)Nc2ccc3c(c2)C(=O)c2ccccc2C3=O)s1	-17	3	6	3	31*	-2
O=[N+]([O-])c1ccc(N2CCN(C(=S)Nc3ccc(F)cc3F)CC2)cc1	-5	-16	11	24*	29	-2
SMILES	M1 PAM	M1 PAM parental	CHO-K1 Ca ag	CHO-K1 Ca antag	CHRM1 antagonist	M1 ag
COc1ccccc1N1C(=O)C2C(C(=O)c3ccccc3)=NN(c3ccc(Br)cc3)C2C1=O (stereo not drawn)	10	-1	31*	30*	-6	-1
OC(C#CCCN1CCCCC1)(c1ccccc1)c1ccccc1	-27	10	0	-10	99*	-3
O=C(c1ccccc1)c1ccc(OCCOCCN2CCN(Cc3ccccc3)CC2)cc1	-26	9	12	-4	87*	-4
CCCOc1ccc(C(=O)NNC(=S)NC(=O)c2cccs2)cc1	-25	-29	87*	44*	78*	92*
COc1cccc(S(=O)(=O)Nc2cccc(C(=O)N3CCOCC3)c2)c1	-21	16	1	-6	54*	-7
CC(C)CC1CCCCC1OC(=O)C[N+]1(C)CCCCC1 (stereo not drawn)	-36	16	0	-11	96*	-14
COc1ccc(NC(=O)C2(N(CC(C)C)C(=O)Cn3nnnc3N)CCCCC2)cc1	-5	-8	0	25*	11	-4
Cc1ccccc1C[n+]1cccc2ccccc21	-7	0	0	-5	8	-13
NC(=O)c1sc2nc3c(cc2c1N)CCCCCC3	4	17	0	-7	-12	-5
COC(=O)c1ccc(NC(=O)c2ccc3nccnc3c2)cc1	7	24	7	-11	-8	2
C/C(=N\NC(=O)c1nnn(-c2nonc2N)c1CSc1ccccc1)c1ccc2c(c1)OCO2	8	-5	0	-4	-8	-2
COc1ccccc1C(=O)NC1CC2CCCC(C1)N2Cc1ccccc1 (stereo not drawn)	-24	12	0	-7	39*	-9
Cc1cc2nnc(SC(C)C)n2c2ccccc12	-10	-1	0	-3	33*	-2
Cc1c(C(=O)N2CCN(c3ccccc3)CC2)sc2ncnc(N3CCN(c4ccccn4)CC3)c12	3	1	3	-13	-3	-3
CN(C)S(=O)(=O)c1ccc(C(=O)Nc2ccc(CN3CCCC3)cc2)cc1	-18	15	0	-8	41*	-5
O=C(Nc1ccncc1)c1ccccc1F	3	1	0	-6	-19	-2
CCC(C)N(C(=O)Cn1c(Cl)nc2c1c(=O)n(C)c(=O)n2C)C1CCS(=O)(=O)C1 (stereo not drawn)	1	-20	1	7	-5	2

Source: PubChem BioAssay (The Scripps Research Institute Molecular Screening Center)
